Compound activity from PubChem.
The entries come from a sample that favours hits as a whole.
12-LOX inh: blocks human arachidonate 12S-lipoxygenase. P18054. purified 12hLO, xylenol orange hydroperoxide absorbance. Potency, µM (top dose mostly 108 µM), inactives show top-dose activity change, negative = inhibition, most hits filed as inhibitors. hit rate 1.1% among 580,000. AID 1671190; also: potency is read from the fitted curve at half-maximal effect
Target sequence (P18054 whole entry, looked up): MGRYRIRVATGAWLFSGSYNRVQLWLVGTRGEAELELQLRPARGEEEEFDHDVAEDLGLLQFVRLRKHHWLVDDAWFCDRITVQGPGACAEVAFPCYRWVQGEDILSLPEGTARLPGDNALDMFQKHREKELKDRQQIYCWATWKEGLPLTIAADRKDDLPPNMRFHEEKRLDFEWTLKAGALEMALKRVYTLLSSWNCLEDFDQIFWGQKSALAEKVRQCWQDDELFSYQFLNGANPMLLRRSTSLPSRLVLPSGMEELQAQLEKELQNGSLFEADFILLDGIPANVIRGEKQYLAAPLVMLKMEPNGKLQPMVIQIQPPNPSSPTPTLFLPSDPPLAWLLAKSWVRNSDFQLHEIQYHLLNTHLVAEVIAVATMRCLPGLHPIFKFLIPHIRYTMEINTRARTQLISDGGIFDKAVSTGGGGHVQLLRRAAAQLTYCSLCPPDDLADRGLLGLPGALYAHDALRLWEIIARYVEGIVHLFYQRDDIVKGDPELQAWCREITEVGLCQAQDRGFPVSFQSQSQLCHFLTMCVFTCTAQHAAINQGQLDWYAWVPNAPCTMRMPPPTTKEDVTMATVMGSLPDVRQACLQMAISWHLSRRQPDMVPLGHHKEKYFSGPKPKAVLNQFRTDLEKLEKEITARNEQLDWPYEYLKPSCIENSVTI
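Purified human 12hLO (150 nM final) in 25 mM Hepes, 0.01% Triton X-100, pH 7.0 was preincubated 15 min at room temperature with compound. Then 40 uM arachidonic acid was added, 30 min. Hydroperoxide was read by Fe-XO absorbance ratio 573/405 nm.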
IL-1B inflam inh: inflammasome signaling inhibition, IL-1 beta readout; THP-1 LPS/ATP IL-1B secretion, AlphaLISA, 16 h; hits give low values; activity change, % at 57.5 µM; hit rate 4.7% among 360,000; AID 743279; in the data active = activity change below about -50%; inconclusive = mostly about -30% to -49%
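Secreted IL-1B measured by AlphaLISA bead assay after 16 h compound exposure of THP-1 cells; compounds (final up to 57.5 uM) added 1 h before LPS (250 ng/mL) and ATP (1.25 mM) stimulation; lower signal means less secretion.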
HT1080 IDH1KD tx: kills HT-1080 cells with IDH1 knockdown. HT-1080 IDH1 knockdown viability, ATP luminescence, 48 h. Potency, µM (doses to about 46.1 µM), without a hit: top-dose activity, negative = toxicity, usual class: cytotoxic. hit rate 2% among 360,000;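 also: potency is read from the fitted curve at half-maximal effect; 0% = DMSO wells and -100% = cell-free medium wells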
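HT-1080-IDH1KD cells (IDH1 knocked down), 750/well in RPMI with 5% FBS, treated with compound 48 h at 37 degrees C. Viability by CellTiter-Glo luminescence, normalised to DMSO and no-cell wells; concentration-response curves classed.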
DT40 TDP1 CPT: DT40-hTDP1 cell growth loss with CPT; Potency, µM (titrated, usually from 46.2 µM), for inactives: at the top dose activity change, negative = growth inhibition, usual class: inhibitors; hit rate 12% among 420,000; chicken DT40 Tdp1-/-;hTDP1 cells + 20 nM CPT, ATP luminescence, 48 h; also: potency is read from the fitted curve at half-maximal effect; nearly all actives have a fitted effect of over 55% in size
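Cell growth measured by CellTiter-Glo luminescence after a minimum 48 h, 37 C compound exposure with 20 nM CPT in Tdp1-knockout DT40 cells stably expressing hTDP1, seeded 400/well; qHTS titration format.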
HT1080-NT tox: kills 2HG-producing HT-1080-NT fibrosarcoma cells; HT-1080-NT fibrosarcoma viability, CellTiter-Glo ATP luminescence, 48 h; Potency, µM (series often up to 46.1 µM), for inactives: at the top dose activity, negative = less viability, hits mostly cytotoxic; hit rate 1.6% among 360,000;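 also: NT is the 2HG producing partner of a matched IDH1 knockdown line; potency is read from the fitted curve at half-maximal effect; 0% = DMSO-treated cells and -100% = media-only wells without cells; nearly all actives have a fitted effect of over 55% in size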
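Luminescent CellTiter-Glo readout after 48 hours of compound exposure at 37 degrees C defined viability of HT-1080-NT cells. Activity was normalized to DMSO wells and cell-free media wells; concentration-response curves were fitted and assigned curve classes.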
DT40 TDP1 no CPT: qHTS for Inhibitors of human tyrosyl-DNA phosphodiesterase 1 (TDP1): qHTS in cells in absence of CPT; DT40 Tdp1-/- hTDP1 cells, no CPT, ATP luminescence, 48 h; Potency, µM (highest dose often 46.2 µM), without a hit: top-dose activity change, negative = growth inhibition, actives largely listed as inhibitors; hit rate 15% among 420,000; also: potency is read from the fitted curve at half-maximal effect; nearly all actives have a fitted effect of over 55% in size
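Luminescent ATP content (CellTiter-Glo) served as the growth readout. Knockout chicken DT40 cells expressing human TDP1 were exposed to compounds without camptothecin for a minimum 48 hr at 37 °C.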
Starred values were filed as active, the others as inactive; ? = inconclusive; / = not tested or not shown; ! = not active in a repeat; [ ] = remark or other dose. Unless noted, calls follow the shape of the dose curve; as a rule, active = well fitted curve in the direction sought with a large enough effect; inconclusive = small, poorly fitted or top-dose-only effect, or another doubt; inactive = no such curve, though single readings can be large; an effect the other way counts as inactive or inconclusive. Unless noted, % is scaled to controls: 0 for no effect and ±100 for the full control effect.

SMILES | 12-LOX inh | IL-1B inflam inh | HT1080 IDH1KD tx | DT40 TDP1 CPT | HT1080-NT tox | DT40 TDP1 no CPT
COc1ccc(CCNc2nc3cc(OC)c(OC)cc3c3nc(-c4ccccc4)nn23)cc1OC | -6.1% | / | / | 5.8µM* | / | 2.91µM*
COc1cccc(CN2CCC3(CC2)NCCc2c3[nH]c3ccc(OC)cc23)c1 | 3.3% | / | / | / | / | /
CNC(=S)N1CCc2cc(OC)c(OC)cc2C1COc1ccc(OC)cc1 (stereo not given) | -0.7% | -0.3 | -3.5% | -1.8% | -4.5% | ?
Cc1ccn2c(CC(C)(C)C)c(-c3ccc(F)cc3)nc2c1 | ? | 11.0 | 6.3% | 20.6µM* | 10.5% | 20.6µM*
Cc1cc2c(c(=O)n1CCN(C)C)C(c1c(Cl)cccc1Cl)C(C#N)=C(N)O2 (stereo not given) | 1.0% | / | / | / | / | /
CCOC(=O)N1CCN(Cc2nc3cc(NC(=O)CC)ccc3n2C(C)C)CC1 | -1.1% | / | / | 0.92µM* | / | 0.731µM*
Cc1cc2occ(CC(=O)Nc3nnc(C4CC4)s3)c2cc1C | -6.1% | 18.7 | -12.8%[9.24 µM] | -25.9% | 4.9% | -16.4%
CCc1noc(-c2cccn3c(CNC(=O)C(C)c4ccccc4)nnc23)n1 (stereo not given) | 69.6% | / | / | / | / | /
N#Cc1c(N2CCOCC2)nc(-c2ccco2)c2c1CCCC2 | ? | -77.6* | -5.4% | ? | -5.1% | ?
Cc1cccc(-n2ccnc2SCC(=O)c2ccccc2F)c1 | -24.2% | / | / | / | / | /
Cn1c(NCC(O)c2ccccc2)nc2c1c(=O)n(Cc1ccc(Cl)c(Cl)c1)c(=O)n2C (stereo not given) | ? | -66.5* | 18.4µM* | 20.6µM* | 20.6µM* | 20.6µM*
COc1c(F)cccc1C(=O)N1CCC(Cc2ccc(C(=O)O)cc2)C1 (stereo not given) | 35.2% | / | / | / | / | /
COc1ccc(C(=O)N2CCN(C(=O)c3ccccc3)C[C@@H]2C(=O)N[C@H]2CCCNC2=O)cc1 | 21.5% | / | / | / | / | /
COc1cccc(N/C(SCc2cccc([N+](=O)[O-])c2)=C(/C#N)C(N)=O)c1 | -5.2% | -101.8* | 16.4µM* | ? | ? | ?
CC(=O)[C@H]1CC[C@H]2[C@@H]3CCC4=CC(=O)CC[C@]4(C)[C@H]3[C@H](O)C[C@]12C | -5.6% | -7.3 | 9.1% | ? | 32.5% | 16.4µM*
CCCC(=O)N1C[C@@H]2CCCN3CCC[C@@H]([C@H]23)[C@H]1CCCC(=O)N1CCOCC1 | 49.0% | / | / | / | / | /
C=C(CN(C)C)C(=O)c1ccc(C)cc1C | ? | -106.7* | 5.8µM* | 0.517µM* | ? | 0.581µM*
CCN1CCN(Cc2ccc(NC(=O)c3ccc(C)c(NC(=O)c4csc(-c5ccncc5)n4)c3)cc2C(F)(F)F)CC1 | -9.4% | 0.0 | ? | 16.4µM* | ? | 23.1µM*
Cc1c(C(=O)NCCS(=O)(=O)N2CCN(c3ccccc3F)CC2)cccc1[N+](=O)[O-] | 4.9% | 16.8 | ? | ? | ? | 20.6µM*
Cc1ccc(C(O)c2ncc(-c3ccccc3)[nH]2)c(C)c1 (stereo not given) | -0.1% | -5.4 | -8.1% | ? | 2.9% | -29.4%
CC1=C(C(=O)N2CCCCCC2)CC(CC(=O)NCc2ccco2)C(=O)N1Cc1ccccc1 (stereo not given) | 16.2% | -25.5 | 16.4% | 1.8% | 8.0% | 6.9%
O=C(NCCN1CCN(c2cccc(Cl)c2)CC1)c1cccn2c(=O)c3ccccc3nc12 | 17.0% | 14.7 | -13.0% | -2.4% | -4.6% | 1.1%
COc1ccc(CCNc2nc(C)nc3c2oc2ccccc23)cc1OC | -18.2% | ? | -18.5% | 3.66µM* | -9.6% | 4.11µM*
CC(=O)N1CCCC(c2nn(C)c(=O)n2C(C)C)C1 (stereo not given) | -2.7% | / | / | / | / | /
O=C(c1ccccc1)c1nn(-c2ccccc2)c(=O)cc1C(F)(F)F | 1.6% | -88.1* | ? | -6.0% | ? | ?
SMILES | 12-LOX inh | IL-1B inflam inh | HT1080 IDH1KD tx | DT40 TDP1 CPT | HT1080-NT tox | DT40 TDP1 no CPT
O=C(COc1ccc(F)cc1)N1C[C@@H](CO)[C@H](c2ccncc2)C1 | 10.3% | / | / | / | / | /
CCCC1=Nc2cc(C(=O)NCCCN3CCN(C)CC3)ccc2Sc2ccccc21 | -3.2% | -8.0 | 0.0% | ? | ? | ?
COc1ccc(C2CC(=O)Oc3c2c(=O)n(C)c2ccccc32)c(OC)c1 (stereo not given) | -15.8% | / | / | / | / | /
CC(C)CCN(C(=O)CN1CCc2ccccc21)c1c(N)n(Cc2ccccc2)c(=O)[nH]c1=O | -6.2% | / | / | / | / | /
Cc1ccc(C(=O)N2CC(=O)Nc3ccc(F)cc3C2c2ccccc2)cc1[N+](=O)[O-] (stereo not given) | -6.7% | 0.0 | -21.2% | 18.4µM* | -14.2% | 20.6µM*
Cc1cnc(C(=O)N2CCC3(CC2)NCCc2c3[nH]c3ccccc23)cn1 | 41.7% | / | / | / | / | /
COc1ccccc1-c1nnc([C@H]2CCN(C(=O)c3ccccc3)C2)o1 | 15.6%[176 µM] | / | / | / | / | /
CCOC(=O)c1cnc(SCc2nc(-c3ccc(Cl)cc3)oc2C)nc1N | -0.5% | / | / | / | / | /
CC(C)Cc1ccc(CN2CCN3C(=O)CNC(=O)C3C2)cc1 (stereo not given) | 12.1% | / | / | / | / | /
C=CCNC(=S)Nc1sc2c(c1C(=O)OCC)CC(C(C)C)OC2 (stereo not given) | ? | 52.6 | 7.94µM* | -27.3% | 6.31µM* | -18.4%
COc1cc(Cl)c(C)cc1NC(=O)Cn1ncc2c(=O)oc3ccccc3c21 | -1.7% | / | / | -7.9% | / | -14.7%
CC1Cc2cc(S(=O)(=O)NCc3ccccc3)ccc2N1C(=O)C1CCC1 (stereo not given) | 1.2% | 0.9 | 0.4% | 20.6µM* | -4.5% | 7.31µM*
COc1ccc2[nH]c(C)c(C(=O)CN3CCc4cc(OC)c(OC)cc4C3)c2c1 | 29.6% | -2.3 | ? | 16.4µM* | -29.4% | 18.4µM*
Cc1ccccc1-n1c(=O)c2sccc2n(CC(=O)NC(C)C)c1=O | 34.4% | / | / | / | / | /
CCOC(=O)c1[nH]c2ccccc2c1NC(=O)c1ccc(S(=O)(=O)N2CCCCC2)cc1 | -6.7% | 12.9 | -13.4% | ? | -15.5% | 23.1µM*
Cc1ccc(NC(=O)c2sc(Cl)nc2-c2ccccc2)cc1C | 0.0% | 15.9 | -0.3% | ? | -6.6% | 18.4µM*
CCOC(=O)[C@@H]1CSCCS(=O)(=O)N1 | 0.6% | -0.4 | 5.4% | 11.6µM* | 13.6% | 18.4µM*
COc1ccc(OCC(O)CN(CCO)CC(O)Cn2ccc3ccccc32)cc1 (stereo not given) | ? | 0.0 | -8.3% | -17.1% | -2.5% | ?
CCCOc1ccc(C(=O)C(CN2CCCC2)c2ccccc2)cc1 (stereo not given) | -13.4% | -102.6* | 6.51µM* | 3.66µM* | 8.2µM* | 5.17µM*
